Measured values as given in PubChem BioAssay (NCATS).
Inconclusive results are not listed. Activity calls are given as the source filed them. Calls follow the shape of the dose curve; as a rule, active = well fitted curve in the direction sought with a large enough effect; inconclusive = small, poorly fitted or top-dose-only effect, or another doubt; inactive = no such curve, though single readings can be large; an effect the other way counts as inactive or inconclusive.

Experiments:
[1] = qHTS of pediatric cancer cell lines to identify multiple opportunities for drug repurposing: Primary screen for SK-N-SH cells (AID 1347098); also: nearly all actives have a fitted effect of over 65% in size; also: potency is read from the fitted curve at half-maximal effect
Procedure, shortened: (§1)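 Cells (500-1,000/well) rested 5 h, then received compounds for 48 h; metabolically active cells were measured by CellTiter-Glo luminescence. Final concentrations spanned up to 46 µM (MIPE, 11-point) or 0.59 nM-46 µM (NPC, 8-point) in primary screens, 11-point in follow-ups.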

[2] = qHTS of pediatric cancer cell lines to identify multiple opportunities for drug repurposing: Primary screen for NB1643 cells (AID 1347099); also: nearly all actives have a fitted effect of over 50% in size; also: potency is read from the fitted curve at half-maximal effect
Procedure, shortened: (§2)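 ATP-based luminescence (CellTiter-Glo) quantifies viability after a 48-hour exposure. Compounds are dosed across 8 or 11 final concentrations; DMSO and 2.3 µM bortezomib serve as controls.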

[3] = qHTS of pediatric cancer cell lines to identify multiple opportunities for drug repurposing: Primary screen for LAN-5 cells (AID 1347100); also: potency is read from the fitted curve at half-maximal effect
Procedure, shortened: as §1

[4] = qHTS of pediatric cancer cell lines to identify multiple opportunities for drug repurposing: Primary screen for BT-12 cells (AID 1347101); also: nearly all actives have a fitted effect of over 25% in size
Procedure, shortened: as §1

[5] = qHTS of pediatric cancer cell lines to identify multiple opportunities for drug repurposing: Primary screen for Rh18 cells (AID 1347102); also: nearly all actives have a fitted effect of over 65% in size
Procedure, shortened: as §1

[6] = qHTS of pediatric cancer cell lines to identify multiple opportunities for drug repurposing: Primary screen for RD cells (AID 1347104); also: nearly all actives have a fitted effect of over 55% in size; also: potency is read from the fitted curve at half-maximal effect
Procedure, shortened: as §2

[7] = qHTS of pediatric cancer cell lines to identify multiple opportunities for drug repurposing: Primary screen for MG 63 (6-TG R) cells (AID 1347105); also: nearly all actives have a fitted effect of over 50% in size
Procedure, shortened: as §2

[8] = qHTS of pediatric cancer cell lines to identify multiple opportunities for drug repurposing: Primary screen for control Hh wild type fibroblast cells (AID 1347106);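 also: series mostly up to about 46 µM; a drop in luminescence marks cytotoxicity and a rise apparent proliferation; nearly all actives have a fitted effect of over 55% in size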
Procedure, shortened: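 Viability after 48 h compound treatment at 37C, 500-1,000 cells/well, read as ATP luminescence with CellTiter-Glo. Primary screens used 11-point (MIPE, 0.78 nM-46 µM) or 8-point (NPC, 0.59 nM-46 µM) final concentrations; follow-up screens used 11-point dilutions.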

[9] = qHTS of pediatric cancer cell lines to identify multiple opportunities for drug repurposing: Primary screen for Rh30 cells (AID 1347107); also: series mostly up to about 46 µM; nearly all actives have a fitted effect of over 75% in size
Procedure, shortened: as §1

[10] = qHTS of pediatric cancer cell lines to identify multiple opportunities for drug repurposing: Primary screen for OHS-50 cells (AID 1347103); also: nearly all actives have a fitted effect of over 40% in size; also: potency is read from the fitted curve at half-maximal effect
Procedure, shortened: as §1

Measured: Potency

Cc1cccc(Cc2cnc[nH]2)c1C
inactive: [1] | [2] | [3] | [4] | [5] | [6] | [7] | [8] | [9]

COc1cc(C[C@@H](C)N)c(OC)cc1Br
inactive: [1] | [2] | [3] | [4] | [5] | [7] | [8] | [9]

CC(CC(C(N)=O)(c1ccccc1)c1ccccc1)N(C)C (centres undefined)
inactive: [1] | [2] | [3] | [4] | [5] | [6] | [7] | [8] | [9]

CC1=C2[C@H]3OC(=O)[C@@H](C)[C@@H]3CC[C@@]2(C)C=CC1=O
inactive: [1] | [2] | [3] | [4] | [5] | [10] | [6] | [8] | [9]

CC(Cc1ccccc1)NCc1ccccc1Cl (centres undefined)
inactive: [1] | [2] | [3] | [4] | [5] | [6] | [7] | [8] | [9]

COc1ccc2c3c1O[C@H]1[C@@H](O)C=C[C@H]4[C@@H](C2)N(C)CC[C@@]341
active: [1] 17.4 µM | [2] 23.8 µM | [3] 33.7 µM | [10] 44 µM | [6] 47.6 µM
inactive: [8] | [9]

C[C@H]1C(=O)O[C@@H]2CCN3CC=C(COC(=O)[C@](C)(O)[C@]1(C)O)[C@H]23
inactive: [1] | [2] | [4] | [5] | [10] | [6] | [7] | [8] | [9]

CN1C(=O)[C@@H](NC(=O)c2cc3ccccc3[nH]2)N=C(c2ccccc2)c2ccccc21
inactive: [1] | [2] | [4] | [5] | [10] | [7] | [8] | [9]

CN1C[C@@H](NS(=O)(=O)N(C)C)C[C@@H]2c3cccc4c3c(cn4C)C[C@H]21
inactive: [1] | [3] | [4] | [5] | [6] | [7] | [8] | [9]

C=CC[C@]1(O)CC[C@H]2[C@@H]3CCC4=CC(=O)CCC4=C3C=C[C@@]21C
inactive: [1] | [3] | [5] | [6] | [7] | [8] | [9]

OC(c1ccccc1)(c1ccccc1)C1CCNCC1
inactive: [1] | [3] | [4] | [6] | [7] | [8] | [9]

CCCCCCCCC(=O)NCc1ccc(O)c(OC)c1
inactive: [4] | [5] | [6] | [8] | [9]
active: [1] 0.0014 µM | [3] 0.001 µM | [10] 0.001 µM

CC(C)[N+](C)(CCC(C(N)=O)(c1ccccc1)c1ccccc1)C(C)C
inactive: [1] | [3] | [4] | [5] | [10] | [6] | [7] | [8] | [9]

COC(=O)C1=CCCN(C)C1
inactive: [1] | [3] | [4] | [5] | [10] | [6] | [7] | [8] | [9]

COP(=S)(OC)Oc1ccc(Sc2ccc(OP(=S)(OC)OC)cc2)cc1
inactive: [1] | [3] | [4] | [5] | [10] | [6] | [7] | [8] | [9]

COc1ccc2c(C(=O)c3ccc(Cl)cc3)c(C)n(CC(=O)O)c2c1
inactive: [1] | [3] | [4] | [5] | [10] | [6] | [8] | [9]

C#C[C@]1(O)C=C[C@H]2[C@@H]3CCC4=CC(=O)CC[C@@H]4[C@H]3CC[C@@]21CC
inactive: [1] | [3] | [4] | [5] | [6] | [7] | [8] | [9]

Oc1c(Br)cc(Br)cc1Br
inactive: [1] | [3] | [4] | [5] | [10] | [6] | [7] | [8] | [9]

CCOC(C(=O)OCCN(C)C)(c1ccccc1)c1ccccc1
inactive: [1] | [3] | [4] | [5] | [6] | [7] | [8] | [9]

C[C@]12CC[C@H](O)CC1=CC[C@@H]1[C@@H]2CC[C@]2(C)C(=O)CC[C@@H]12
inactive: [1] | [3] | [4] | [5] | [6] | [7] | [8] | [9]

CC(C)=CCN1CC[C@@]2(C)c3cc(O)ccc3C[C@@H]1[C@@H]2C
inactive: [1] | [3] | [4] | [5] | [7] | [8] | [9]

COc1ccc2[nH]cc(CCN(C(C)C)C(C)C)c2c1
active: [1] 36.1 µM
inactive: [3] | [4] | [5] | [6] | [7] | [8] | [9]

CN1C(=O)CN=C(c2ccccc2)c2cc(Cl)ccc21
inactive: [1] | [3] | [4] | [6] | [7] | [8] | [9]

CCOC(=O)C(c1c(O)c2ccccc2oc1=O)c1c(O)c2ccccc2oc1=O
inactive: [1] | [3] | [4] | [5] | [10] | [6] | [7] | [8] | [9]

CC(C)(C)OC(=O)c1ncn2c1[C@@H]1CCCN1C(=O)c1c(Br)cccc1-2
inactive: [1] | [3] | [4] | [5] | [10] | [6] | [7] | [8] | [9]

CC(Cc1ccc2c(c1)OCO2)NO (centres undefined)
inactive: [1] | [3] | [4] | [5] | [10] | [6] | [7] | [8] | [9]

O=C(N[C@H]1N=C(c2ccccc2F)c2cccc3c2N(CC3)C1=O)c1cc2ccccc2[nH]1
inactive: [1] | [3] | [4] | [5] | [10] | [6] | [7] | [8] | [9]
